Laboratory results reported in PubChem BioAssay AID1117319 (Southern Research Institute, 2015).
Where “and” joins values, the source holds several entries; their conditions need not be identical. Equal entries are not always repeated. Among all 260,000 compounds or so, about 1,500 (0.58%) were called active. Roughly 5% stayed inconclusive and do not appear here.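 How the source made its calls: active means inhibition above a set limit at one or more doses, reproduced on every date tested; inconclusive means results disagree between test dates, or hit never tested in dose response; inactive means the rest.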 These entries were drawn from the full list. Measured potencies and affinities stand elsewhere.

Target: Virion infectivity factor (Human immunodeficiency virus type 1 group M subtype B (isolate BH10)) + Virion infectivity factor (Human immunodeficiency virus type 1 group M subtype B (isolate BRU/LAI)) + Virion infectivity factor (Human immunodeficiency virus type 1 group M subtype B (isolate PCV12)) + Virion infectivity factor (Human immunodeficiency virus type 1 group M subtype B (isolate HXB2)) + DNA dC->dU-editing enzyme APOBEC-3G (Homo sapiens) (UniProt P69720+P69721+P69722+P69723+Q9HC16)
Assay: HIV-1 Vif–A3G interaction blockers – biochemical, TR-FRET, GST-Vif 1-94, biotin-A3G peptide, dose response retest, primary screen (AID 1117319);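 further: Vif residues 1-94 fused to GST binding biotinylated APOBEC3G peptide 110-148; 0% = full assay without inhibitor and 100% = GST in place of GST-Vif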
Conditions: TR-FRET GST-Vif / biotin-A3G peptide binding; active compounds read high

inhibition, inactive:
CNCc1ccccc1Sc1cccc(O)c1 -4.96%, CNCc1ccccc1Sc1ccc(OC)cc1 4.31%, Cc1ccc(O)c(Sc2cc(C)ccc2O)c1 3.64%, CNCc1ccccc1Sc1cccc2ccccc12 -4.29%, O=C(COc1cc(F)ccc1[N+](=O)[O-])Nc1ccc2c(c1)OCO2 -6.99%, CNCCCOc1cccc(Oc2ccccc2)c1 9.66%, COc1cccc2cc(C(=O)c3ccccc3)oc12 -4.51%, O=C(NCc1ccc2c(c1)OCO2)c1ccccn1 10.1%, O=C(Nc1ccc2c(c1)OCO2)c1cc2ncc(Br)cn2n1 6.91%, O=C(NN1CCOCC1)c1cc(-c2ccc(Cl)c(Cl)c2)nc2ccccc12 -15.2%, CC1CC(OCC(O)CN2CCOCC2)CC(C)(C)C1 (centres undefined) -2.99%, N#CCC(=O)Nc1ccc(C(=O)OC(C(=O)Nc2cc(C(F)(F)F)ccc2Cl)c2ccccc2)cc1 (centres undefined) 6.13%, CCOC(=O)C(=NC1CCS(=O)(=O)C1)NNc1cc(Cl)ccc1Cl (centres undefined) 11.7%, CCOC(=O)CCCn1ncn2c(cc3occc32)c1=O 7.22%, COC(=O)Cn1ncn2cccc2c1=O 31%, CC1CCCCC1NC(=O)CCNS(=O)(=O)c1ccc2c(c1)CCC(=O)N2 (centres undefined) 6.16%, CCCn1nc(C(=O)Nc2cccc(C(=O)OC)c2)c2ccccc2c1=O 0.28%, COC(=O)c1ccc(C)c(NC(=O)c2nn(C)c(=O)c3ccccc23)c1 0.46%, CCN(C(=O)C1CCCCC1)c1nnc(-c2cccnc2)s1 -11.9%, O=C(C1CCCN1S(=O)(=O)c1cccc2cccnc12)N1CCc2ccccc2C1 (centres undefined) 8.45%, O=C(C1CCN(S(=O)(=O)c2cccc3cccnc23)CC1)N1CCN(c2ccccc2)CC1 3.12%, O=C1CCCN1CCCNC(=S)Nc1cccc2ccccc12 30.4%, CC(C)OC(=O)CSc1nnc(-c2ccncc2)n1N -2.43%, O=c1cc(CN2CCCc3ccccc32)nc2sccn12 22%, O=c1cc(CN2CCc3ccccc32)nc2sccn12 23.2%, Cc1ccc(CCNc2ncnc(Cl)c2N)cc1 -3.15%, Cc1nn(C)cc1/C=N\NC(=O)c1ccc(Cn2cc(Cl)cn2)cc1 -3.19%, COc1cc(C(C#N)N2CCCCC2)ccc1O (centres undefined) 7.46%, COc1cccc(C(C#N)N2N=C(C)CC2(C)C)c1O (centres undefined) -2.38%, O=S(=O)(Nc1cccc(-n2cnnn2)c1)c1ccccc1F -7.41%, Oc1c(C=Nc2ccccc2)sc2ccccc12 -6.91%, COc1ccc(N=Cc2sc3ccccc3c2Cl)cc1 0.88%, CCCOc1ccc(NC(N)=O)cc1OCCC 0.61%, C=C1CCN([C@H](C(=O)NCc2ccc(OC)cc2)C(C)C)S(=O)(=O)c2ccccc21 2.28%, CCCn1nnc(NC(=O)c2ccc(-c3cc(Cl)ccc3Cl)o2)n1 3.66%, O=C(NNC(=O)c1ccc(Cl)c(Cl)c1)c1cccnc1 -10.1%, COCc1nnc(NS(=O)(=O)c2ccc(Cl)cc2)s1 -13.7%, Cc1ccnc2ccc(P(=O)(c3ccccc3)c3ccccc3)cc12 -4.5%, Cc1cc[n+](CCC(=O)O)c2ccccc12 27.6%, CC[n+]1ccc(C[n+]2ccccc2)c2ccccc21 31.8%, Nc1ccc(S(=O)C(F)(F)F)cc1 (centres undefined) -4.35%, CC(C)CN(C(=O)COC(=O)Cc1c[nH]c2ccccc12)C1CCS(=O)(=O)C1 (centres undefined) -1.62%, Cn1cnc([N+](=O)[O-])c1C(=O)Nc1cccc([N+](=O)[O-])c1 -0.16%, CCc1ccc(NC(=O)CSCc2ccc(C(=O)O)cc2)cc1 2.67%, O=C(/C(=C(\[O-])c1ccccc1)[n+]1ccc2ccccc2c1)c1ccc(Cl)cc1 -6.22%, Cc1ccc(C)c(S(=O)(=O)Nc2cc(SCC(=O)O)c(O)c3ccccc23)c1 30.9%, Cc1cc(C)c(S(=O)(=O)Nc2cc(SCC(=O)O)c(O)c3ccccc23)cc1C 29.4%, COC(=O)c1cc2sccc2n1CC(=O)Nc1ccc(OC)c(OC)c1OC -6.58% and -2.62%, Cc1ccc(-c2nnc3n2CCCCC3)cc1 32.1%, C1CCc2nnc(-c3nnc4n3CCCCC4)n2CC1 -7.36%, O=C(Nc1cccc2nsnc12)c1ccc2c(c1)OCO2 -0.24%, COc1cccc(OCC(O)CN2CCN(c3ccc(Cl)cc3)CC2)c1 (centres undefined) 2.34%, COc1ccc(O)c(/C=N/c2sc(C)c(C)c2C#N)c1 10.1%, COc1ccc(S(=O)(=O)N2CCOCC2)cc1C(=O)Nc1cc(C)on1 2.2%, Cc1nn(-c2ccccc2)c(Cl)c1C1C(C#N)=C(N)Oc2c1c(C)nn2-c1ccccc1 (centres undefined) 2.03%, CCOC(=O)C1=C(C)OC(N)=C(C#N)C1c1c(C)nn(-c2ccc(C)cc2)c1Cl (centres undefined) 1.7%, CC(=O)c1cccc(OCc2cc(C(=O)N(C)Cc3nccs3)no2)c1 -3%, CC(C)(C)c1ccc(N2C(=O)CC(C/C=C/c3ccccc3)C2=O)cc1 (centres undefined) -5.69%, O=C(COC(=O)c1ccc(S(=O)(=O)Nc2ccccc2)cc1)NCc1ccco1 3.75%, O=C(COC(=O)c1ccc(NS(=O)(=O)c2cccs2)cc1)NCC1CCCO1 (centres undefined) -1.37%, CC1CC(=O)Nc2ccccc2N1C(=O)CN1C(=O)C(=O)N(C)C1=O (centres undefined) 3.84%, CC(=O)Nc1ccc(/C=N/Nc2nncc3ccccc23)cc1 -1.2%, Cc1cccc(C)c1NC(=O)COC(=O)CN1C(=O)C2CCCCC2C1=O (centres undefined) -6.55%, O=C1C2C3C=CC(C3)C2C(=O)N1c1ccccc1 (centres undefined) 23.8%, O=C1C2C3CCC(CC3)C2C(=O)N1c1ccccc1 (centres undefined) 3.86%, COc1ccc(-c2nc(SC(CC(=O)NCCO)c3cccs3)n[nH]2)cc1 (centres undefined) -4.6%, Cc1ccc(-c2nnc(N3CCOCC3)c3ccccc23)cc1S(=O)(=O)N(C)C -45.2%, Cc1nc(NCCc2ccccc2)c2nnn(Cc3ccccc3)c2n1 -8.97%, COc1ccc(CC(=O)NCc2ccccc2F)cc1S(=O)(=O)N1CCOCC1 -8.33%, Cc1ccccc1NC(=O)Cc1nc(COC(=O)COc2cccc(C)c2C)cs1 -1.31%, Cc1ccc(-c2nn[nH]n2)o1 -6.6%, COCCNC(=O)/C(C#N)=C/c1cccc(/C=C(\C#N)C(=O)NCCOC)c1 -1.66%, COCCNC(=O)/C(C#N)=C/c1ccc(OC(=O)c2cccs2)c(OC)c1 12.9%, CCCN1C2CCCC1CC(NC(=O)c1ccccc1Br)C2 (centres undefined) -0.94%, COc1cc(C2NC(=O)NC3=C2C(=O)OC3)cc(OC)c1OC (centres undefined) -6.88%, Cn1cc(C(=O)Nc2ccc(Cl)cc2)c(C(F)(F)F)n1 -6.34%, COc1ccc(NCc2ccc([N+](=O)[O-])s2)cc1 -7.61%, CCN1C(=O)/C(=C/c2ccc(C)s2)NC1=S 20.4%, COc1ccc(Sc2ccc(/C=C3\C(=O)NN(c4ccccc4)C3=O)o2)cc1 27.1%, COc1ccc(NC(=O)CCC(=O)N/N=C/c2ccc([N+](=O)[O-])s2)cc1 23.7%, CCCN1C(=O)/C(=C/c2ccc(C)s2)NC1=S 1.31%, Cc1ccc(/C=C2/NC(=O)N(Cc3ccc(Br)cc3)C2=O)o1 18.3%, CC(=O)c1sc(NC(=O)c2ccc(F)cc2)nc1-c1ccccc1 -5.82%, C[C@@H](CO)NC(=O)c1ccc2c3n(nc2c1)-c1ccccc1CO3 -3.9%, COc1cccc(CN2CCC(n3nccc3NC(=O)C3CC3)CC2)c1 3.21%, CCCN1CCN(CC(O)COC(c2ccc(OC)cc2)c2ccc(OC)cc2)CC1 (centres undefined) 3.65%, Cc1cccc(NC(=O)c2sc3nc(-c4ccc(F)cc4)cn3c2C)n1 -26.2%, O=C(NC(=S)Nc1ccccc1N1CCCC1)c1cccc(F)c1 5.9%, COc1cc(/C=N/Nc2nc(=O)[nH]nc2C)cc([N+](=O)[O-])c1O 5.18%, O=C(NC1CCCCC1)c1ccccc1NC(=O)C1CC(=O)N(c2ccc(Cl)cc2)C1 (centres undefined) 31.5%, C/C(O)=c1/ccc2cccc3nc(C)nc1c23 32.6%, NNc1nc(C(F)(F)F)nc2ccccc12 -3.12%, Cc1ccc(S(=O)(=O)NC2CCCCC2)cc1C(=O)N1CCC(C(N)=O)CC1 -4.11%, Cc1ccc(/C=C2\Oc3c(ccc(O)c3CN3CCN(CCO)CC3)C2=O)cc1 -6.62%, CCc1ccc(/C=C2\Oc3c(ccc(O)c3CN3CCN(C)CC3)C2=O)cc1 29.7%, CC(C)(C)c1ccc(/C=C2\Oc3c(ccc(O)c3CN3CCN(CCO)CC3)C2=O)cc1 2.03%, COCCN(CCOC)Cc1c(O)ccc2c1O/C(=C\c1ccco1)C2=O 25.4%, COc1ccccc1-c1coc2c(CN3CCCC(C)C3)c(O)ccc2c1=O (centres undefined) -11.2%, CCN1CCN(Cc2c(O)ccc3c2O/C(=C\c2ccccc2)C3=O)CC1 -1.46%
